In PubChem BioAssay (NCATS):
Records with an inconclusive call do not appear. Entries that show only a call come without a potency. Calls of active or inactive are those of the source. Calls come from the whole dose curve; as a rule, active = well fitted cell-killing curve with a large enough effect; inconclusive = small, poorly fitted or top-dose-only effect, or effect the other way; inactive = no such curve, though single readings can be large or run the other way.

Assay: Quantitative High-Throughput drug screen in 47 multiple myeloma cell lines against the NCATS MIPE library collection: Karpas620_DSMZ cell viability assay (AID 1918959); note: nearly all actives have a fitted effect of over 30% in size
Conditions: Karpas620 myeloma viability, CellTiter-Glo ATP luminescence, 48 h; series mostly up to 45.8 µM
Procedure, shortened: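 Inhibition of cell viability is measured here. Each line was plated at 500 cells per well, treated with MIPE 4.0 drugs, kept 48 hours at 37C, then assayed for ATP content by CellTiter-Glo luminescence.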

Row | SMILES | Potency
1 | CN(C)CCN(Cc1ccc(Cl)cc1)c1ccccn1 | inactive
2 | CCCC1OC2C[C@@H]3[C@H]4CCC5=CC(=O)C=C[C@]5(C)[C@H]4C(O)C[C@]3(C)[C@]2(C(=O)CO)O1 (some centres undefined) | inactive
3 | CCNC(=O)CCCC=CC[C@@H]1[C@H](C=CC(O)CCc2ccccc2)[C@@H](O)C[C@@H]1O (some centres undefined) | inactive
4 | C=C1c2cccc(O)c2C(O)=C2C(=O)[C@@]3(O)C(O)=C(C(N)=O)C(=O)[C@@H](N(C)C)[C@@H]3[C@@H](O)[C@H]12 | inactive
